Experimental data from paper PMC4336329 (PLoS ONE, 2015).
The campaign covered roughly 310,000 compounds. About 14,000 (4.5%) showed an effect of 50% or more. Effects have a minus sign here. The list comes from a sample in which strong results are over-represented; it also holds similar structures and randomly drawn compounds.

The compounds below were run against human ether-à-go-go-related gene (hERG) potassium channel (human, UniProt Q12809) (assay: primary screen, population patch clamp on CHO cells stably expressing hERG; higher = less effect of the substance).
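Also: peak tail current of the secondary pulse compared with the same well before compound.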

human ether-à-go-go-related gene (hERG) potassium channel, sequence (Q12809 whole entry, looked up): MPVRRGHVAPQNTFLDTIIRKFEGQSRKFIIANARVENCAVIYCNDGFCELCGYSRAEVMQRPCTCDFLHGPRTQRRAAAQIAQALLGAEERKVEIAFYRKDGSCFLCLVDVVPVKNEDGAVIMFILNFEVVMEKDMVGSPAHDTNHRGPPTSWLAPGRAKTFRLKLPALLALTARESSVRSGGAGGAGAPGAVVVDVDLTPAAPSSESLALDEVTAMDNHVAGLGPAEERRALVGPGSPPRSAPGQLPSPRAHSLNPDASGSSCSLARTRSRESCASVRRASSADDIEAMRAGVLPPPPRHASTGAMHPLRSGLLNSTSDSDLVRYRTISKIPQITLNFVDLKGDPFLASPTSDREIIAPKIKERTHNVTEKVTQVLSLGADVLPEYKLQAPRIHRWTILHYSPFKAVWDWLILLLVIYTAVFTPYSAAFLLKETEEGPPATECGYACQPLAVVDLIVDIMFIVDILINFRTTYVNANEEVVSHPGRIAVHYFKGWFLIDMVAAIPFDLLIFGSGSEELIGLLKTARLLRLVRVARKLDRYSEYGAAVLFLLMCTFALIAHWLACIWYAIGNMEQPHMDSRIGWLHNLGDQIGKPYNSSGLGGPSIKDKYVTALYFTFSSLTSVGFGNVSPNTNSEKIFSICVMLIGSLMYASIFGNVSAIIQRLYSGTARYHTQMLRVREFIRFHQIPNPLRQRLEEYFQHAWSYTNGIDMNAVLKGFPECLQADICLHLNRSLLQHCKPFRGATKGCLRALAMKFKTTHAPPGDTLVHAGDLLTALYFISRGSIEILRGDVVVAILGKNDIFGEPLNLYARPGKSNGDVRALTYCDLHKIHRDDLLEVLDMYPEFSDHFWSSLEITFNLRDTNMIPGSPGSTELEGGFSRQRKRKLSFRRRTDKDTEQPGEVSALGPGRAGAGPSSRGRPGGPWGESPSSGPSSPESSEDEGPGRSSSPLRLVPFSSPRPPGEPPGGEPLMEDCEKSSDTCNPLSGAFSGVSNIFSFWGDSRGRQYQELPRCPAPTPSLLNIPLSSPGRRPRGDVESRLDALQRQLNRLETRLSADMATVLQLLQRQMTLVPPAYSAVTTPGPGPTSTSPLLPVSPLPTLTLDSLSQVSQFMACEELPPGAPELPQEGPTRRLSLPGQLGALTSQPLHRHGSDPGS

SMILES	hERG current change (%, negative = inhibition) at 10uM [%]
O=C1COc2ccc(S(=O)(=O)CCC(=O)N3CCN(c4cccc(Cl)c4)CC3)cc2N1	-58.4
Cc1ccn2c(Nc3ccc4c(c3)OCO4)c(-c3ccccn3)nc2c1	-67.4
O=C(c1nc2ccccn2c1CNCCCn1cccn1)N1CCCC1	-12.1
CCn1c(SCC(=O)c2ccc(OC)cc2)nnc1C1CC1	6.73
Br.COc1ccc(C2=Nn3c(C)nnc3SC2)cc1	0.091
COc1c(Cl)cc(Cl)cc1C(=O)Nc1ccc(CN2CCOCC2)cc1	8.37
CN(CC(=O)NCc1ccccc1)Cc1cccc(F)c1.O=C(O)C(=O)O	9.59
C=CCN1C(=O)/C(=C\C=C2\N(C)c3ccccc3C2(C)C)SC1=S	10.7
O=C1OC(CC(=O)N(Cc2nnc(-c3ccc(Cl)cc3)o2)C2CC2)c2ccccc21 (stereo not drawn)	-67.8
CCOc1ccccc1NC(=O)C(NCCN(C)C)c1ccccc1.O=C(O)C(=O)O (stereo not drawn)	-76.4
COc1cccc2cc(/C(C)=N/NC(=O)c3ccco3)oc12	-52.2
COc1ccccc1C(=O)NC(=O)CSc1nc2nc(C)cc(C)n2n1	0.704
Cc1ccccc1C(=O)Nc1ccc(Cl)cn1	6
CCOc1ccc(C(=O)NCCNC(=O)c2ccc(OCC)cc2)cc1	9.15
COc1ccc(-c2coc3c(CN4CCCCC4)c(O)c(CN4CCCCC4)c(O)c3c2=O)cc1	-79.2
Cc1ccc(CSCC(=O)NCCc2ccccc2)cc1	-3.13
Cc1ccc(S(=O)(=O)NCC(=O)N(c2ccccc2)C(C(=O)NCc2ccccc2)c2ccco2)cc1 (stereo not drawn)	-6.04
CN1CCN(CC(=O)Nc2ccc(S(=O)(=O)N(C)C)cc2)CC1.O=C(O)C(=O)O	6.74
O=C(c1ccc(COc2ccccc2Cl)o1)N1CCCC1	-23.6
CS(=O)(=O)N(CC(=O)Nc1ccccc1C(=O)N1CCCC1)c1cccc([N+](=O)[O-])c1	-13.2
F[B-](F)(F)F.OCCCCC[NH+]=c1cc(-c2ccccc2)oc2ccc(Cl)cc12	-80.3
Cc1c(C)c2ccc(OCC(=O)NCCCn3ccnc3)cc2oc1=O	14
COc1ccc(CC2(CO)CCN(C/C=C/c3ccccc3OC)CC2)cc1	-72.8

SMILES	hERG current change (%, negative = inhibition) at 10uM [%]
CCn1nc(CC(=O)O)c2ccccc2c1=O	22.9
CC(NC(=O)Nc1ccc(Cl)cc1)C1CCCO1 (stereo not drawn)	7.05
CC(C)Cc1nc(SCC(=O)NCC2CCCO2)c2c(=O)n(C)c(=O)n(C)c2n1 (stereo not drawn)	-0.141
Cc1cccnc1NC(=O)CNC(=O)COc1ccccc1	6.69
O=C1CCC([N+](=O)[O-])C(c2ccc(-c3ccccc3)cc2)N1 (stereo not drawn)	-11.3
CCOc1ccc2nc(NC(=O)C3CCN(C(=O)c4ccco4)CC3)sc2c1	10.1
CC(=O)N1CCN(CCN=CC2=C(O)CC(c3ccc(Cl)cc3)CC2=O)CC1 (stereo not drawn)	-15.7
CCN(CC)S(=O)(=O)c1ccc(C(=O)OCC(=O)NCCN2C(=O)CSC2=O)cc1	-14.4
Cc1ccc(C(=O)N/C(=C\c2ccc(-c3ccccc3[N+](=O)[O-])o2)C(=O)NCCCN(C)C)cc1	-74.5
CCn1c(=N)n(CC(O)c2cccs2)c2ccccc21.Cl (stereo not drawn)	-60.4
CC(=O)c1ccc(NC(=O)COC(=O)c2ccccc2Sc2ccccc2C#N)cc1	18
NC(=O)C(c1ccc(Sc2ccccc2)nn1)c1ccc(Cl)cc1Cl (stereo not drawn)	-43.9
O=C(N/N=C/c1cc(Br)c(O)c(Br)c1O)c1ccc2c(c1)OCCO2	-26.9
CCC1CCCCN1CCCNC(=O)c1ccc(CS(=O)(=O)c2ccccc2C)o1 (stereo not drawn)	-26.5
Cc1c(Cl)cccc1-n1ccnc1SCC(=O)O	18.2
Cc1cc(C)c(C)c(S(=O)(=O)NCc2ccc(C(=O)N3CCOCC3)cc2)c1C	-4.97
Cc1ccc(CN(Cc2cc3cc(C)ccc3[nH]c2=O)C(=O)N2CCOCC2)cc1	-13.2
Cc1ccc(NC(=O)CSc2nnc(-c3ccco3)c(-c3ccco3)n2)cc1	-64.9
CCc1nc2ccccc2n1CCC(=O)O.Cl	-5.88
Nc1ncnc2c1ncn2C1O[C@H](CO)[C@@H](O)[C@@H]1O (stereo partly drawn)	-8.74
COc1ccc(S(=O)(=O)NCc2ccncc2)cc1NC(=O)c1ccccc1F	18.7
COCCCNC(=S)Nc1ccc(C)cc1[N+](=O)[O-]	1.51
